Sampled rows, rich in hits. Any-hit rate of the full collection: about 2.5%.
p53ts 39C kill = qHTS Screen for Compounds that Selectively Target Cancer Cells with p53 Mutations: Cytotoxicity of p53ts Cells at the Nonpermissive Temperature | H1299-p53A138V viability at 39C, ATP luminescence, 24 h | Potency, µM (series often up to 46.1 µM), usual class: cytotoxic | actives 1.5% (n = 130,000) | AID 902, 2007; also: nearly all actives have a fitted effect of over 55% in size
p53ts 32C kill = qHTS Screen for Compounds that Selectively Target Cancer Cells with p53 Mutations: Cytotoxicity of p53ts Cells at the Permissive Temperature | H1299-p53A138V at 32C, ATP luminescence viability, 24 h | Potency, µM (top dose mostly 46.1 µM), actives largely listed as cytotoxic | actives 0.93% (n = 130,000); also: nearly all actives have a fitted effect of over 55% in size
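ATP-content luminescence (ATPlite) read-out after 24 h compound exposure at 32C in H1299-p53A138V cells (600/well). Tested up to 46 uM. Normalized to DMSO (0%) and 100 uM tamoxifen (100% killing); Hill-fit AC50.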
FLuc inh = qHTS Assay for Inhibitors of Firefly Luciferase | Luciferin 4-monooxygenase (Photinus pyralis), P08659 | purified firefly luciferase, luminescence, 8 min | Potency, µM (highest dose often 57.1 µM), hits mostly inhibitors | actives 2.2% (n = 72,000); also: nearly all actives have a fitted effect of over 40% in size
Target sequence (P08659 whole entry, looked up): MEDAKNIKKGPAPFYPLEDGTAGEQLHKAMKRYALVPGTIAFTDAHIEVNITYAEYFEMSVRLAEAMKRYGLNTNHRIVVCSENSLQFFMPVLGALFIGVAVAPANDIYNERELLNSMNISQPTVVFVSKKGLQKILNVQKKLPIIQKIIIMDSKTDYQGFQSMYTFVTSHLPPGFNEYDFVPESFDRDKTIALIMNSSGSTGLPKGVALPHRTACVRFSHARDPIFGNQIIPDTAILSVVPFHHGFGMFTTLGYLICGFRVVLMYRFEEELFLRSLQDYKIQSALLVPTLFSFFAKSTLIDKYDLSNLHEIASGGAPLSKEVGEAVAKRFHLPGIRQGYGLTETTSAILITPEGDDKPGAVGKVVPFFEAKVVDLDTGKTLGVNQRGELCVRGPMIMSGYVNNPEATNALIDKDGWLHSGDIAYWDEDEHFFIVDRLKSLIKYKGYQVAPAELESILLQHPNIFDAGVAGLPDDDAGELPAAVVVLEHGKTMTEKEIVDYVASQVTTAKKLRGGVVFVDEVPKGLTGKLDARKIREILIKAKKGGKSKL
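Inhibition of light generation by firefly luciferase from ATP and luciferin was profiled with concentration-response curves per sample, ATP held at 10 uM within the enzyme's linear range. Plates were read by luminescence after an 8-minute ambient incubation.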
Hits are given with their value; - = inactive; ? = inconclusive; . = no result given; [ ] = dose if it differs, or a comment. Calls follow the shape of the dose curve; as a rule, active = well fitted curve in the direction sought with a large enough effect; inconclusive = small, poorly fitted or top-dose-only effect, or another doubt; inactive = no such curve, though single readings can be large; an effect the other way counts as inactive or inconclusive.

SMILES | p53ts 39C kill | p53ts 32C kill | FLuc inh
Cc1ccc(C(=O)Nc2nc3ccc(S(C)(=O)=O)cc3s2)s1 | 12.6µM | 10µM | 3.16µM
Cc1cc(C(=O)Nc2sc3c(c2C#N)CCC3)no1 | 12.6µM | 10µM | 15.8µM
CCCC(c1nnnn1Cc1ccc(F)cc1)N1CCN(C2CCCCC2)CC1 (stereo not drawn) | 20µM | ? | -
C(=C\c1ccccc1)/CN1CCN(c2ncnc3c2oc2ccccc23)CC1 | 12.6µM | 10µM | 12.6µM
CC(=O)c1ccc(Nc2nc3ccccc3nc2-n2nc(C)cc2C)cc1 | - | - | .
COc1ccc2[nH]cc(CCNc3ncncc3-c3ccccc3C)c2c1 | - | - | -[2.29 µM]
CCCS(=O)(=O)NCCc1csc(-c2cccnc2)n1 | - | - | -
CCCCN(C)CCNC(=O)C1CCN(c2nc3ccc(CC)cc3s2)CC1 | 16µM | 10µM | .
O=C(COc1ccc2ccc(=O)oc2c1)Nc1ccc2c(c1)OCCO2 | - | - | 12.6µM
COc1ccc(-c2cn3c(n2)CCC3)cc1 | - | - | 16µM
CCCCOC(=O)Nc1ccc(C(=O)OCCC)cc1 | - | - | -
Cc1ccc(C(C)C)c(OCC(=O)NCC2(N3CCOCC3)CCCCC2)c1 | - | - | .
O=C(Nc1cccnc1)c1coc(=O)c2ccccc12 | - | - | -
CCNc1nc2c(c(=O)[nH]c(=O)n2C)n1Cc1ccc(F)cc1 | - | - | -
CCOc1ccc(OCc2cccc(C(=O)N3CCOCC3)c2)cc1 | 13µM | 10µM | 5µM
COc1ccc(OC)c(-c2noc(N3CCN(c4ccc(Cl)cc4)CC3)n2)c1 | . | - | .
CC(=O)Nc1ccccc1OCC(=O)c1cc(C)n(Cc2cccs2)c1C | - | - | -
CCN1C(C)=C(C(=O)OC)C(c2ccccc2)N2C(=O)[C@@]3(C(=O)OC)O[C@@]12C1C(=O)N(C)C(=O)C13 (stereo partly drawn) | -[9.22 µM] | -[9.22 µM] | .
CC(C)COc1ccc(-c2nnc(-c3ccco3)o2)cc1 | ? | ? | 16µM
Cc1ccccc1C(=O)Nc1cccc(C(=O)OCc2cc(=O)n3c4c(sc3n2)CCCC4)c1 | - | - | .
CO/N=C\[C@@H](NS(=O)(=O)c1ccc(C)cc1)[C@H](C)/C=C\CC(=O)OC | -[9.22 µM] | -[9.22 µM] | -[11.4 µM]
CCOC(=O)c1cccc(NC(=O)c2cc3cc4ccc(C)cc4nc3s2)c1 | 10µM | - | .
COc1ccccc1-n1cc(C(=O)NCC(=O)N2CCN(c3ccccn3)CC2)c2ccccc2c1=O | ? | ? | 6.31µM
Cc1ccc(-n2ncc3c(N4CCN(Cc5ccccc5)CC4)ncnc32)cc1C | 32µM | 20µM | .
CC(=O)OC[C@H]1O[C@@H](O/N=C(\C)CCN2CCCc3nc(C)c(C)cc32)[C@H](OC(C)=O)[C@@H](OC(C)=O)[C@H]1OC(C)=O | -[9.22 µM] | -[9.22 µM] | -[11.4 µM]
SMILES | p53ts 39C kill | p53ts 32C kill | FLuc inh
COCCNC(=O)c1ccccc1-c1nc(-c2ccccc2OC)no1 | - | - | -
Cc1ccccc1Nc1c(-c2ccc(N3CCOCC3)cc2)nc2ccccn12 | 1µM | 1µM | .
COc1ccccc1C(=O)Nc1ccc(OCc2cc(=O)n3cccc(C)c3n2)cc1 | - | - | .
COC(=O)Cc1c(C)nc2nc(-c3ccccc3)[nH]n2c1=O | - | - | 25.1µM
CCCOCC(C)OCC(C)O (stereo not drawn) | - | -[1.84 µM] | .
O=C(CCCn1c(=O)c2sccc2n(Cc2c(F)cccc2Cl)c1=O)NCc1ccccc1 | - | - | .
CC(C)(C)N1C(=O)[C@H]2[C@H]3[C@H](O)[C@H](O)C/C(=N/NC(=O)OCc4ccccc4)[C@H]3CC[C@@H]2C1=O | -[9.22 µM] | -[9.22 µM] | -[11.4 µM]
COc1cccc(-n2c(SCC(=O)Nc3cccc(Cl)c3)nc3c(oc4ccccc43)c2=O)c1 | - | - | .
Cc1ccc(S(=O)(=O)Nc2ccc(-c3ccc(N4CCCCCC4)nn3)cc2)cc1C | - | - | .
N#C/C(=C\c1c[nH]c2ccccc12)C(=O)c1ccc(O)c(O)c1 | ? | ? | -
CC(C)(C)N1C(=O)[C@H]2[C@@H]3[C@H](O)C=CC(=O)[C@H]3CC[C@H]2C1=O | -[9.22 µM] | -[9.22 µM] | -[11.4 µM]
CCOC(=O)CSc1nc(-c2ccc3c(c2)OCO3)ccc1C#N | . | . | 4µM
CCCC[S@@](=N)(=O)CC[C@@H](N)C(=O)O | - | - | -
O=C(Cn1c(=O)n(-c2ccc(Cl)cc2)c(=O)c2sc3ccccc3c21)NC1CCCC1 | - | - | .
COc1ccc([C@@H]2OC[C@]3(COC(C)=O)[C@H](C)C=C(C)[C@@H]2[C@H]3C)cc1 | . | . | -[11.4 µM]
C=C1CC[C@@H]2O[C@]2(C)CC[C@@H]2[C@H]1CC2(C)C | . | . | -[11.4 µM]
Cc1ccccc1C(=O)Nc1ccc(C(=O)OCc2cc(=O)n3nc(C(C)C)sc3n2)cc1 | - | ? | .
CCc1ccc(-n2c(=O)c3c(C)c(C(=O)N(C)C)sc3n(CC(=O)Nc3cc(Cl)ccc3C)c2=O)cc1 | - | - | .
Nc1nc2ncc(=O)[nH]c2c(=O)[nH]1 | - | - | .
COCCn1c(C)cc(C(=O)CSc2ccc(NC(C)=O)cc2)c1C | 12.6µM | ? | -
Cc1ccc(C(=O)Nc2ccncc2)o1 | - | - | -
COc1cc(C(=O)Nc2cc(C)ccn2)cc(OC)c1OC | - | - | -
COc1ccc2nc(NCCO)[nH]c2c1 | - | - | -
CN(Cc1ccco1)c1cc(-c2ccc3c(c2)OCO3)ncn1 | ? | ? | -[2.29 µM]
CC1CCc2c(sc(NC(=O)c3ccccc3)c2C(=O)Nc2ccccc2)C1 (stereo not drawn) | ? | - | .
SMILES | p53ts 39C kill | p53ts 32C kill | FLuc inh
N#Cc1cccc(-c2nc(NCCN3CCOCC3)c3ccccc3n2)c1 | - | - | -[2.29 µM]
COC(=O)c1ccc2c(=O)n(CCCCCC(=O)N3CCN(c4cc(C)ccc4C)CC3)c(=O)[nH]c2c1 | 6.3µM | 16µM | .
COc1cccc(NC(=O)CSc2nnc(NC(=O)NC3CCCCC3)s2)c1 | 12.6µM | 11.2µM | .
Cc1ccccc1Nc1c(-c2ccc(N3CCOCC3)cc2)nc2cccc(C)n12 | 7.94µM | ? | .
CCN(CC)CCCNC(=O)c1nn(-c2ccc(C)cc2)c(=O)c2c1c1ccccc1n2C | - | - | .
CCC1(C)CC(=O)c2c(ccc3oc(C(=O)NCc4ccccc4)c(C)c23)O1 (stereo not drawn) | - | - | .
CCCn1c(C)nc2c(Nc3ccccc3)nc(C)nc21 | - | - | .
COC(=O)c1ccccc1NC(=O)c1cc2ccccn2n1 | ? | - | .
Cc1ccc(-c2cn3c(n2)CCCC3)cc1 | - | - | -
Cc1cccc(NC(=O)c2cc(-c3ccc4c(c3)OCCO4)on2)c1 | 1µM | 1µM | .
c1ccc(-c2cn3c4c(sc3n2)CCCC4)cc1 | 0.63µM | 1µM | 0.4µM
Cc1cccc2c1-c1sc(C(=O)Nc3ccccc3C(N)=O)cc1CO2 | 12.6µM | ? | .
CCn1nnc(NC(=O)c2cccnc2)n1 | - | - | -
Cc1ccc(NC(=O)c2cc(-c3ccc4c(c3)OCO4)on2)cc1 | - | - | .
Cc1ccc(C)c(NC(=O)c2cc(S(=O)(=O)N3CCCc4ccccc43)ccc2F)c1 | - | - | .

Screens (PubChem BioAssay)
